Compound activity as filed in PubChem.
ABCB6 inh MLPCN: inhibitors of human ABC transporter ABCB6; fluorescence ratio to DMSO, % at 10 µM; 360,000 tested, 0.19% active; K562-ABCB6 porphyrin accumulation, flow cytometry, 1 h; stronger effect = lower value; Q9NP58;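 active = fluorescence ratio to DMSO below 75%, the collection mean minus 3 SD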;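 also: signal is porphyrin accumulated inside mitochondria; 100% equals median channel fluorescence of DMSO control wells; lower ratio means ABCB6 inhibition with less porphyrin fluorescence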
Platelet DG rel: platelet dense granule release activity; human platelet-rich plasma, SFLLRN dense granule ATP release, luminescence; inhibition, %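 (compounds screened at 7.5 µM in platelet-rich plasma)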; 300,000 tested, 0.22% active; AID 1663;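 active = mean replicate score, as percent of positive control, at or above 50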
Yeast superoxide: caloric restriction mimetics inhibiting age-related superoxide in yeast. S. cerevisiae aged cells, superoxide DHE fluorescence; stronger effect = lower value. superoxide response (% of plate mean), % at 10 µM. 330,000 tested, 0.18% active. AID 2690;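 active = superoxide response under a set limit, about three screen SD below normal, cut at about 65% in these data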;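 also: yeast aged for seven days with compound at 30 °C before DHE staining; 100% = average MFI of all compound-treated wells on the plate with controls excluded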
SKN-1 inh: blocks SKN-1 activity in C. elegans; C. elegans VP596 Pgst-4::GFP/RFP ratio, acrylamide-induced, 24 h; inhibition, % at 21.8 µM; 360,000 tested, 0.49% active;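 active = interference check ratio from 0.5 to 1.5 plus GFP to RFP signal ratio inhibition reaching or exceeding a fixed threshold, cut at about 30% in these data, passing the limit was not always enough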
VLA-4 inh: inhibition in a human VLA-4 binding assay; 330,000 tested, 0.2% active; inhibition, % (about 7 µM as worked out from the volumes in the protocol); VLA-4 expressing cells, ligand binding flow cytometry; in the data active = inhibition above about 50%
Target sequence (P13612 whole entry, looked up): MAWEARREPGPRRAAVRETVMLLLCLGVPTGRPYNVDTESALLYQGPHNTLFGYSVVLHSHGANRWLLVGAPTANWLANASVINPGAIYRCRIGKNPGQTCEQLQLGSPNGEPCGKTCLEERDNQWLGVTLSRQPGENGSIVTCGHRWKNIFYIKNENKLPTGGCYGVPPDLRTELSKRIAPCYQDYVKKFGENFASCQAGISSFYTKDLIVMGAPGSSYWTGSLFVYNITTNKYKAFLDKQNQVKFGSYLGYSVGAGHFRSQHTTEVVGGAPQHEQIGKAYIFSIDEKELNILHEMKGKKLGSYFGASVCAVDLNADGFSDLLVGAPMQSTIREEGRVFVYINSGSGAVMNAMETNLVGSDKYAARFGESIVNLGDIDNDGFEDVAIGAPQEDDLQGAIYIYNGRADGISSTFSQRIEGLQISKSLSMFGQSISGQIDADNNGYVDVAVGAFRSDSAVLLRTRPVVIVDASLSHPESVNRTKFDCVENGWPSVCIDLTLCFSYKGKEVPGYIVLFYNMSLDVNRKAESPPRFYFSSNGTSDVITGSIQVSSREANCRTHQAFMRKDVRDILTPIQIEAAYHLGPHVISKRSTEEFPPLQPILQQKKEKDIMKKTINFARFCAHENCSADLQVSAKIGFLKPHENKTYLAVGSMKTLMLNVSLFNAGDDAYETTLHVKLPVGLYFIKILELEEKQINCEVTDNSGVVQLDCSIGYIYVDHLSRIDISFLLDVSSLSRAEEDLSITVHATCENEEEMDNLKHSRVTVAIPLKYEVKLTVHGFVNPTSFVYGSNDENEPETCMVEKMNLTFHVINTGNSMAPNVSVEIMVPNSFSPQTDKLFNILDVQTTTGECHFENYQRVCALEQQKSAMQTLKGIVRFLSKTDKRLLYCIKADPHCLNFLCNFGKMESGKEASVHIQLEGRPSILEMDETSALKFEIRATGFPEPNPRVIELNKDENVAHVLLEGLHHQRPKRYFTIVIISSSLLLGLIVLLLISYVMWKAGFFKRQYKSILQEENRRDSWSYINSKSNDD
An asterisk follows results filed as active; . = no result given. Rows were chosen to be rich in hits. Some 1.2% of all compounds tested hit in one or more screens of this group.

SMILES | ABCB6 inh MLPCN | Platelet DG rel | Yeast superoxide | SKN-1 inh | VLA-4 inh
CCOC(=O)CC(S(=O)(=O)c1ccccc1)S(=O)(=O)c1ccccc1 | 104 | . | . | 3 | .
O=C(Nc1ccc2c(c1)OCCO2)C1c2ccccc2OCC(=O)N1CCCN1CCOCC1 (stereo unspecified) | 99 | . | . | 14 | .
CC1CCCN(C(=O)c2ccncc2)C1 (stereo unspecified) | 96 | -2 | 103 | 35* | -10
Cc1c(-c2csc(N)n2)c2ccccc2n1C | 109 | 0 | 130 | 37* | -11
O=C(CC(c1ccc(F)cc1)c1ccco1)N1CCCC1 (stereo unspecified) | 104 | 0 | 112 | 0 | 4
N#C/C(=C\c1ccc([N+](=O)[O-])o1)C(=O)Nc1ccc(F)cc1 | 147 | 25 | 85 | 35* | -229
CC(C)c1ccc(-c2nc3ccccc3s2)cc1 | 98 | 41 | 99 | 46* | 3
O=C(NCc1ccc(F)c(F)c1)c1ccc(-c2ccc(F)c(F)c2)c2ccoc12 | 87 | . | . | 80* | .
Cc1[nH]c2ccccc2c1C(=O)/C=C\c1ccccc1Cl | 101 | 8 | 91 | 2 | 33
O=C(c1ccc2c3n(nc2c1)-c1ccccc1CO3)N1CCOCC1 | 97 | 51* | 100 | 14 | 3
CCCNC(=O)C[C@H]1CC[C@@H]2[C@H](COC[C@@H](O)CN2C(=O)c2ccccn2)O1 | . | . | . | 8 | .
N/C(=N\N=C\c1ccc(O)c(O)c1)c1nonc1N | 96 | 105* | 95 | 7 | -3
COC(=O)C1=C(C)N(Cc2ccccc2)C(=NCCc2ccccn2)N[C@H]1c1cccc(F)c1 | 96 | -9 | 95 | 37* | 8
CCC(=O)c1ccc(OCC(O)CN2CCN(S(=O)(=O)N3CCCCC3)CC2)cc1 (stereo unspecified) | 106 | 8 | 88 | 35* | 4
COc1ccc(C(=O)/C=C/c2ccc(OC)c(CN3CCOCC3)c2)cc1 | 93 | 4 | 100 | 61* | 10
CCCCOCCCNC(=O)C[C@@H]1C[C@@]2(C(=O)OCC)CCCC=C2N(Cc2ccc3c(c2)OCO3)C1=O | 92 | . | . | -12 | .
CC(C)CCN1C(=O)c2ccccc2C1c1nnnn1C(C)C (stereo unspecified) | 97 | . | . | 18 | .
O=C(CN1C(=O)CCS(=O)(=O)c2ccccc21)NCc1ccccc1 | . | 4 | 111 | 37* | 13
CCCS(=O)(=O)NC(=O)C1(C)CCN(C(=O)c2cccc(C)c2C)C1 (stereo unspecified) | 102 | . | . | 35* | .
Cc1nc2c(C(=O)N3CCN(c4ccccn4)CC3)cnn2c(C)c1Cc1cccc(Cl)c1 | 91 | 12 | 110 | 3 | -4
C/C=C(/C)C(=O)O[C@@H]1Cc2c(ccc3ccc(=O)oc23)OC1(C)C | 97 | . | 100 | 0 | -2
CCN(CC)c1ccc(N=Nc2ncn[nH]2)cc1 | 100 | -3 | 85 | 46* | 2
CCN(C)C1CN(Cc2cn(Cc3cccc(C(F)(F)F)c3)nn2)S(=O)(=O)C1 (stereo unspecified) | 98 | . | . | 3 | .
CCOc1ccc(OCC)c(NC(=O)CSCC(=O)O)c1 | 98 | 5 | 98 | 36* | 9
CCOC(=O)c1c(NC(=O)c2ccccc2)sc2c(O)c(CN(CC)CC)ccc12 | 69* | 5 | 102 | 6 | -14
SMILES | ABCB6 inh MLPCN | Platelet DG rel | Yeast superoxide | SKN-1 inh | VLA-4 inh
CN(C)CCOC(=O)C1(c2ccccc2)CCCC1 | 110 | 66* | 94 | -3 | 14
COC(=O)[C@@]12C[C@@H](CC(=O)N3CCC(c4ccccc4)CC3)C(=O)N(Cc3cccc4ccccc34)C1=CCC(C)(C)C2 | . | . | . | 5 | .
CCn1c(C)cc(C(=O)CSc2nnc(C3CC3)n2C2CC2)c1C | 96 | . | . | 20 | .
Cc1cc(/C=N/Nc2ncnc(N)c2[N+](=O)[O-])c(C)n1-c1ccccc1 | 99 | 67* | 100 | 3 | -2
COc1ccc([C@H]2CC(=O)C[C@@H](CCn3cc(C(C)C)nn3)O2)cc1 | 119 | . | . | -10 | .
CCN(CC)C(=O)c1ccc(NS(=O)(=O)c2ccccc2)cc1 | 93 | 2 | 89 | 5 | -6
CCN1CCSc2ccc(C(=O)NCc3cc(Br)ccc3OC)cc21 | 100 | 2 | 97 | 3 | 0
Cc1c(Nc2cc(N3CCOCC3)c3nonc3c2[N+](=O)[O-])c(=O)n(-c2ccccc2)n1C | . | 2 | 113 | . | -1
Cc1ccc(Cl)cc1NC(=S)NCc1cccn1C | 73* | 2 | 115 | 15 | 27
Cc1ccc(N=C2NC(=O)/C(=C/c3cccn3C)S2)cc1C | 102 | 14 | 98 | 10 | -2
COc1ccc(N=Nc2nc(-c3ccccc3)c(-c3ccccc3)[nH]2)cc1 | 117 | -1 | 97 | 10 | -13
O=C(CN1C(=O)NC2(CCCC2)C1=O)Nc1cc(S(=O)(=O)N2CCOCC2)ccc1OCC(F)(F)F | 98 | 0 | 91 | 40* | 9
COC(=O)C1C(=O)N(S(=O)(=O)c2ccc([N+](=O)[O-])cc2)c2ccccc21 (stereo unspecified) | . | . | . | -1 | .
O=C1N2CCCCC1(Sc1ccccc1)CCC2 (stereo unspecified) | 98 | . | . | -10 | .
Cc1ccccc1-c1nc(CS(=O)CC(=O)NCc2ccc3c(c2)OCO3)c(C)o1 (stereo unspecified) | 97 | -3 | 143 | 36* | 4
Cc1ccc(-c2noc(-c3cccs3)n2)cc1 | 98 | 9 | 106 | 67* | 2
Cc1cccc(NC(=O)c2cc(S(=O)(=O)N3CCOCC3)cn2C)c1C | 94 | 10 | 85 | 1 | 28
S=C(Nc1ccccn1)c1ccccn1 | 93 | 12 | 105 | 39* | -4
O=C(c1cccs1)N1CCCC(c2nc3c(nnn3Cc3cccc(Cl)c3)c(=O)[nH]2)C1 (stereo unspecified) | 95 | -9 | 117 | 6 | -2
O=C(c1ccccc1)c1ccc2cc(O)ccc2c1 | 96 | 71* | 106 | 10 | 27
COc1cccc(-c2cnc3c(NC(C)=O)cc(-c4ccsc4)cn23)c1 | 96 | . | . | 8 | .
CC1=NN(c2ccccc2)C(=O)C1N=Nc1ccc(N)cc1 (stereo unspecified) | 126 | 8 | 96 | 41* | -10
CSc1ccc(-c2ccc3c(c2)c(Sc2ccccc2)c(-c2ccccc2)n3C)cc1 | 93 | . | . | 11 | .
O=[N+]([O-])c1ccc(COc2ccc(CN3CCCC3)cc2)cc1 | 93 | . | . | 60* | .
CCS(=O)(=O)c1ccc2oc(Nc3ccccc3Cl)nc2c1 | 100 | 57* | 89 | 11 | 24
SMILES | ABCB6 inh MLPCN | Platelet DG rel | Yeast superoxide | SKN-1 inh | VLA-4 inh
COc1cc(C(=O)OCC(=O)NCCC2=CCCCC2)cc(OC)c1OC | 94 | . | . | 26 | .
O=[N+]([O-])c1cccnc1N/N=C/c1ccccc1O | 92 | 43 | 113 | 9 | 4
c1ccc(CSc2nnc(-c3cccs3)o2)cc1 | 95 | -1 | 81 | 61* | -2
CCOC(=O)[C@]12CCCC=C1N(Cc1ccccc1)C(=O)[C@H](CC(=O)N1CCN(C(=O)C3CC3)CC1)C2 | . | . | . | 3 | .
CC(C)CN1C(=O)CSCC1(C)C(=O)NC(C)C (stereo unspecified) | . | . | . | -6 | .
Cc1ccc(Oc2nc3ccccn3c(=O)c2/C=C(\C#N)C(=O)NC2CCS(=O)(=O)C2)c(C)c1 (stereo unspecified) | 101 | 51* | 128 | 3 | 4
CC(C)C(=O)N1CCC1(C)C(=O)NCc1ccc(C(C)(C)C)cc1 (stereo unspecified) | 96 | . | . | 20 | .
Cc1ccc(S(=O)(=O)N2c3ccccc3OC(C(=O)OC(C)(C)C)(C(=O)OC(C)(C)C)C2CC(=O)c2ccccc2)cc1 (stereo unspecified) | . | . | . | 0 | .
